Laboratory results reported in the supplement of paper PMC8699584.
Where a name gives a salt, the structure may show the parent alone. ± gives the standard deviation of the averaged measurements.

How the values were obtained:
Molm13 = experiment: cell viability relative to DMSO control (bortezomib = 0%); higher = less growth inhibition; conditions: 10 nM; 72 h
Method in brief: (§1)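 Acute myeloid leukemia cells, 1000 per well in 50 µL, were incubated for 72 h on 384-well plates with 679 approved and investigational compounds, each at a single 10 nM dose. Viability was read by CellTiter-Glo luminescence. Values were expressed as percentages through per-plate linear regression against DMSO-treated (100%) and positive-control-treated (0%) cells.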

Mv4-11 = experiment: as above; conditions: 10 nM; 72 h
Method in brief: as §1

**Q.** How did the cell viability (Molm13) turn out when `O=C(NCc1cccc(O)c1)Nc1nc(-c2ccncc2)cs1` was run?
**A.** The cell viability was 88.6 ± 11%.

**Q.** What about the cell viability (Mv4-11) of the same molecule?
**A.** The cell viability was 121 ± 9%.

**Q.** `Cn1cc(C2=C(c3cn(CCCSC(=N)N)c4ccccc34)C(=O)NC2=O)c2ccccc21` [Bisindolylmaleimide IX (mesylate)] was tested. Which cell viability (Molm13) did it give?
**A.** The cell viability was 99.3 ± 4.7%.

**Q.** And the cell viability (Mv4-11)?
**A.** Its cell viability is 104 ± 12%.

**Q.** How did the cell viability (Molm13) turn out when `CN1CC[C@H](c2c(O)cc(O)c3c(=O)cc(-c4ccccc4Cl)oc23)[C@H](O)C1` [Flavopiridol (Alvocidib) hydrochloride] was run?
**A.** The cell viability was 113.8 ± 0.38%.

**Q.** What about the cell viability (Mv4-11) of the same molecule?
**A.** The cell viability was 100 ± 3.2%.

**Q.** With `COc1cc(/C=C(\C#N)C(N)=O)cc(CSc2nc3ccccc3s2)c1O` as the molecule, how does the cell viability (Molm13) read?
**A.** The cell viability was 112 ± 4.3%.

**Q.** What about the cell viability (Mv4-11) of the same molecule?
**A.** The cell viability was 93.1 ± 5.8%.

**Q.** What does the source list for `N#Cc1cccc(-c2c[nH]c3ncnc(N4CCOCC4)c23)c1`?
**A.** cell viability (Molm13): 109 ± 23%; cell viability (Mv4-11): 100 ± 8.2%

**Q.** How did the cell viability (Molm13) turn out when `O=C(O)c1c[nH]c2c(ccc3ccccc32)c1=O` was run?
**A.** The cell viability was 87 ± 11%.

**Q.** What about the cell viability (Mv4-11) of the same molecule?
**A.** The cell viability was 106 ± 6.8%.

**Q.** Which results are given for `COC(=O)c1ccc2c(c1)NC(=O)/C2=C(\Nc1ccc(N(C)C(=O)CN2CCN(C)CC2)cc1)c1ccccc1` [Nintedanib (BIBF 1120)]?
**A.** cell viability (Molm13): 83.62 ± 0.69%; cell viability (Mv4-11): 113 ± 5.7%

**Q.** How did the cell viability (Molm13) turn out when `CC(=O)c1c(C)c2cnc(Nc3ccc(N4CCNCC4)cn3)nc2n(C2CCCC2)c1=O` [Palbociclib] was run?
**A.** Its cell viability is 90.4 ± 13%.

**Q.** What about the cell viability (Mv4-11) of the same molecule?
**A.** Its cell viability is 113 ± 9.9%.

**Q.** `CN1CCCN(C(=O)c2cccc(-c3ccc(/C=C4/C(=O)Nc5ccc(Cl)cc54)o3)c2)CC1` was tested. Which cell viability (Molm13) did it give?
**A.** The cell viability was 127 ± 13%.

**Q.** And the cell viability (Mv4-11)?
**A.** Its cell viability is 120 ± 2.9%.

**Q.** For `C#Cc1cccc(Nc2ncnc3cc(OC)c(OCCCCCCC(=O)NO)cc23)c1`, which cell viability (Molm13) is on record?
**A.** Its cell viability is 105 ± 10%.

**Q.** And the cell viability (Mv4-11)?
**A.** The cell viability was 120 ± 20%.

**Q.** How did the cell viability (Molm13) turn out when `COc1cc(-c2cc(-c3ccc(N4CCNCC4)cc3)cnc2C)cc(OC)c1OC` was run?
**A.** Its cell viability is 111 ± 5.7%.

**Q.** And the cell viability (Mv4-11)?
**A.** The cell viability was 107 ± 3.6%.

**Q.** How did the cell viability (Molm13) turn out when `CC(C)(C#N)c1ccc(N2C(=O)OCc3cnc4ccc(-c5cnc6ccccc6c5)cc4c32)cc1` was run?
**A.** Its cell viability is 93.6 ± 11%.

**Q.** What about the cell viability (Mv4-11) of the same molecule?
**A.** The cell viability was 102 ± 9.2%.
